Laboratory results taken from the supplement of paper PMC11732987, “Enantioselective OTUD7B fragment discovery through chemoproteomics screening and high-throughput optimisation” (Communications Chemistry, 2025).

How the values were obtained:
Test in all cases: log2 ratio of Biotin-Ahx-Ub-VS probe labelling (fragment/DMSO); higher = less target engagement (more negative = stronger competition), active = hit call of the paper (q ≤ 0.05, log2 ratio ≤ -1)
Conditions in all cases: compound concentration: 200 uM; treatment time: 3 h
USP42 = target: T1, USP42 (UniProt Q9H9J4)
T1 sequence (whole entry): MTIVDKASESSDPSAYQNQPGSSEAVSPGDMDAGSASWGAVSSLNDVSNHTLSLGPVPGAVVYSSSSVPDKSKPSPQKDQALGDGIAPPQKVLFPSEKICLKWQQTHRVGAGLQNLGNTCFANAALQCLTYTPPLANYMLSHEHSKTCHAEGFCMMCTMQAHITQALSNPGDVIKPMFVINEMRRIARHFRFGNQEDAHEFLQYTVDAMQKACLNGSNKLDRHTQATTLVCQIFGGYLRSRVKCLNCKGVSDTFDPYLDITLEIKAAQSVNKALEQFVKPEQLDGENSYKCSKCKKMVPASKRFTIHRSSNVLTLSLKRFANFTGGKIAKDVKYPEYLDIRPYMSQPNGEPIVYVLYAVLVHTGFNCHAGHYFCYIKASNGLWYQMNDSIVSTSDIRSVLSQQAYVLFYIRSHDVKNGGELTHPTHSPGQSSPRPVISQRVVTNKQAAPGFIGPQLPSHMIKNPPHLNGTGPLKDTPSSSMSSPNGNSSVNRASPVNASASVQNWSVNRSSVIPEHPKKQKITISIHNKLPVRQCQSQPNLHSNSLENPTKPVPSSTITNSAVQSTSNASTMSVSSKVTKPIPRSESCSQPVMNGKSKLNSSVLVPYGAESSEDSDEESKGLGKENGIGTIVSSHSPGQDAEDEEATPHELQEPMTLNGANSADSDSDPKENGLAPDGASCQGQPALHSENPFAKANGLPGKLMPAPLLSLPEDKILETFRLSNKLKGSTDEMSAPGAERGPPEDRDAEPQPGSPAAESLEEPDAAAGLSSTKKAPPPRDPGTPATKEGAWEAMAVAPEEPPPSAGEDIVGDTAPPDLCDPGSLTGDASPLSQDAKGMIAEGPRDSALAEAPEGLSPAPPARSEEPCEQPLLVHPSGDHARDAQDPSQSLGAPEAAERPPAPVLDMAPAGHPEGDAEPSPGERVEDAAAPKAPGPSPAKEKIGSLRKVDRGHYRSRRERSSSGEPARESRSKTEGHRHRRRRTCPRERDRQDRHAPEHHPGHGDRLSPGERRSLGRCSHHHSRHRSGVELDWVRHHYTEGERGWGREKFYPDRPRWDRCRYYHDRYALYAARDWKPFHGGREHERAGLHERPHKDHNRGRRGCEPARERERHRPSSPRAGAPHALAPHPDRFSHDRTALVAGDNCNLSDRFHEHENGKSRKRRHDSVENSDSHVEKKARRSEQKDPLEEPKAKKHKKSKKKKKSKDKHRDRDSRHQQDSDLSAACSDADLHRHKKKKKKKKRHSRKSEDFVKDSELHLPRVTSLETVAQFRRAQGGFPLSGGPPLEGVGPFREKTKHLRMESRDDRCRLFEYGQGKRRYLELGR
In short: (§1)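 HEK293T lysate (495 µg per sample, in Tris/CHAPS/IGEPAL buffer with protease inhibitors) was treated in triplicate with fragment at 200 µM or with DMSO for 3 h. It was then treated with Biotin-Ahx-Ub-VS (0.5 µM final) for 1 h. Labelled DUBs were NeutrAvidin-enriched, digested with LysC and trypsin, and run by diaPASEF LC-MS/MS. Spectronaut label-free quantities were global-median-normalised. Values are average log2 ratios fragment/DMSO by unpaired t-test, using proteins with ≥2 unique peptides.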

USP46 = USP46 (UniProt P62068)
USP46, sequence (P62068 whole entry): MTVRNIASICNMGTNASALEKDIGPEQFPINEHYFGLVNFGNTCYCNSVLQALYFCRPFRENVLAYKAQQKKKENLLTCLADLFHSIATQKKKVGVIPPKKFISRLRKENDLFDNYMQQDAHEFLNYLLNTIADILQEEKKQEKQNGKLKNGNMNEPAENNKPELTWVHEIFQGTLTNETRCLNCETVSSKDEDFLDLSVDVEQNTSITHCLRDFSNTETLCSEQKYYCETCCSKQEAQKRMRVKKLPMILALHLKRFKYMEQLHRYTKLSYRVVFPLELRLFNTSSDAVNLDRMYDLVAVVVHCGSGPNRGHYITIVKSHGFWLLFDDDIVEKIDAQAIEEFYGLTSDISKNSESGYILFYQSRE
In short: as §1

USP47 = target: T2, USP47 (UniProt Q96K76)
T2 sequence (whole entry): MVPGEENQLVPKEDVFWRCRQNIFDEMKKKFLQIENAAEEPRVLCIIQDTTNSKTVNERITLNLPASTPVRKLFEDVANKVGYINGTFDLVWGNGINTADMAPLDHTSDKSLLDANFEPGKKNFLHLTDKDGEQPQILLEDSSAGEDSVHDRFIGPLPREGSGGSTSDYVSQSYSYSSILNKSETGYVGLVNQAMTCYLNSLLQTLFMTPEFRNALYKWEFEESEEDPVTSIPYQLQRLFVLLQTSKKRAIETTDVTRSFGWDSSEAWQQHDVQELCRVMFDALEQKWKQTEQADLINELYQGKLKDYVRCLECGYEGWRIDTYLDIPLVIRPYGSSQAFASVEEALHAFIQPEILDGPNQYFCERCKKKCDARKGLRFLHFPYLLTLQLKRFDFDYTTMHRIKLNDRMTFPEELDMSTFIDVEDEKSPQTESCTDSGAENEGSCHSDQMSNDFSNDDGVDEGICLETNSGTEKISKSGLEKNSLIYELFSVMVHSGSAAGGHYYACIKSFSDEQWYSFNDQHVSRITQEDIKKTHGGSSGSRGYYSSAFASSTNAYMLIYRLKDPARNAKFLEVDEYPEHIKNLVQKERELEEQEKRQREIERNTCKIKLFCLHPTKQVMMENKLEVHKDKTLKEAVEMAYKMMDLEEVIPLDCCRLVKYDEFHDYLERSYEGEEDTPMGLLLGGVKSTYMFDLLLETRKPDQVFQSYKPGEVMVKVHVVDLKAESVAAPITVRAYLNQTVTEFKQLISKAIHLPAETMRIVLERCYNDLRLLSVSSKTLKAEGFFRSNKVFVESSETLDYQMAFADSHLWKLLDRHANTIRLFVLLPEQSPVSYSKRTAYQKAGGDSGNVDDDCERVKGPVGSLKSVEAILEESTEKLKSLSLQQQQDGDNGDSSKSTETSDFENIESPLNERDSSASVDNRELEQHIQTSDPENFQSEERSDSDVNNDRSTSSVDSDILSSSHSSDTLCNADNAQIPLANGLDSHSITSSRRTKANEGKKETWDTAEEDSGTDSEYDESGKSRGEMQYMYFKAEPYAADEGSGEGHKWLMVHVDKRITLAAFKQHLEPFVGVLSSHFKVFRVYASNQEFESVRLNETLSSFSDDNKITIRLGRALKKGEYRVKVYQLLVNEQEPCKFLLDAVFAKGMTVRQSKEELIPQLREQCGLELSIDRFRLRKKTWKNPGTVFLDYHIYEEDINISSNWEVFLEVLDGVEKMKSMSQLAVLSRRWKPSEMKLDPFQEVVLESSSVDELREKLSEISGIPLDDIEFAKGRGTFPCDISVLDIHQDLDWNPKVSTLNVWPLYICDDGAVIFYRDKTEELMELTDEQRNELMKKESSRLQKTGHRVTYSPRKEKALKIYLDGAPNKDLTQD
In short: as §1

USP48 = target: T3, USP48 (UniProt Q86UV5)
T3 sequence (whole entry): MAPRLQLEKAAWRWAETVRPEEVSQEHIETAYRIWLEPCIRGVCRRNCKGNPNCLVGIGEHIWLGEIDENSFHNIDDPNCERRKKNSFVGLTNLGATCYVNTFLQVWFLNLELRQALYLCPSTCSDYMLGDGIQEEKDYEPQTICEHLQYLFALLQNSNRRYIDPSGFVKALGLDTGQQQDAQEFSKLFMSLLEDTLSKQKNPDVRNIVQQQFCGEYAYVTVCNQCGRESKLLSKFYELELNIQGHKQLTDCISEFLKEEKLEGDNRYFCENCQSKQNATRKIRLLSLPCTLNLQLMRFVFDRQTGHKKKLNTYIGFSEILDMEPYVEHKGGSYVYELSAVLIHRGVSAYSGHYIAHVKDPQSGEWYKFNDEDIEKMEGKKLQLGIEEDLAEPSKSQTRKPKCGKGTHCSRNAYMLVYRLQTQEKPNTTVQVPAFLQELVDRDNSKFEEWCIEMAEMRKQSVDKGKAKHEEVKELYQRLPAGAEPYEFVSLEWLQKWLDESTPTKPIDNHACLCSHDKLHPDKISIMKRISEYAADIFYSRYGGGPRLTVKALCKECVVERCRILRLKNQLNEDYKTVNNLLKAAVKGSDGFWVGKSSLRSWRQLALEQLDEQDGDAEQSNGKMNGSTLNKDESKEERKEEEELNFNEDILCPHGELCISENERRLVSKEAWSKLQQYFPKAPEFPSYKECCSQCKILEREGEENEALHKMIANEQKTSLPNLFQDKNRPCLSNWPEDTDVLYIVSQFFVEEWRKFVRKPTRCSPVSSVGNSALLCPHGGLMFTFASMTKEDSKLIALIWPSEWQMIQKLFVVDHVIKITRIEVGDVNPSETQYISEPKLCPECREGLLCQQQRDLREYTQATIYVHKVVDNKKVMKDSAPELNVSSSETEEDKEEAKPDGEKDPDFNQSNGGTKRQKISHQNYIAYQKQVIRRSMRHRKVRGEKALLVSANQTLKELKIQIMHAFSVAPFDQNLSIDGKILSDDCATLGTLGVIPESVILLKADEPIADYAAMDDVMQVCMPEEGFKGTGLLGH
In short: as §1

USP5 = target: T4, USP5 (UniProt P45974)
T4 sequence (whole entry): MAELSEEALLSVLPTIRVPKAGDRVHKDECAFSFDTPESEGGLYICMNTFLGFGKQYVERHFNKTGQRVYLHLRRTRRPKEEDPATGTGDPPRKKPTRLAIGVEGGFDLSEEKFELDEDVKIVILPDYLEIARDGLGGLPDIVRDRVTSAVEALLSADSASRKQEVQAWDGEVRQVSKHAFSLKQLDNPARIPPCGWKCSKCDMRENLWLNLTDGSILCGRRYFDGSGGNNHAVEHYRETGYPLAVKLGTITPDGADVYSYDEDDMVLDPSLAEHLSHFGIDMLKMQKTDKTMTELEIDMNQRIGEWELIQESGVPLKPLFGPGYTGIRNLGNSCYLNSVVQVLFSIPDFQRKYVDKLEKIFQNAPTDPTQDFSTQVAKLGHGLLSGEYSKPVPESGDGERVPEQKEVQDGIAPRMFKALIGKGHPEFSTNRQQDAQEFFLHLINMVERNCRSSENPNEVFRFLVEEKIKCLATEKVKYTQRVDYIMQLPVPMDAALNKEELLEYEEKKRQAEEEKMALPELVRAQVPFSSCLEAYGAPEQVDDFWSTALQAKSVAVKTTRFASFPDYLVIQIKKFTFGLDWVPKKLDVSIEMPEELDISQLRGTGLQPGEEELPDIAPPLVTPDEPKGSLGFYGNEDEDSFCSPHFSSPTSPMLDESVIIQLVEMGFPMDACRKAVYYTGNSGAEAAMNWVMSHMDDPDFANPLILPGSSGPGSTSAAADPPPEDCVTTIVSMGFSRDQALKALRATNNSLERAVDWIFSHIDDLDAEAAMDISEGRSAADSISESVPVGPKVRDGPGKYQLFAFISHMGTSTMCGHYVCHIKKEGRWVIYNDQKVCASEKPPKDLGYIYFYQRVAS
In short: as §1

USP54 = USP54 (UniProt Q70EL1)
USP54, sequence (Q70EL1 whole entry): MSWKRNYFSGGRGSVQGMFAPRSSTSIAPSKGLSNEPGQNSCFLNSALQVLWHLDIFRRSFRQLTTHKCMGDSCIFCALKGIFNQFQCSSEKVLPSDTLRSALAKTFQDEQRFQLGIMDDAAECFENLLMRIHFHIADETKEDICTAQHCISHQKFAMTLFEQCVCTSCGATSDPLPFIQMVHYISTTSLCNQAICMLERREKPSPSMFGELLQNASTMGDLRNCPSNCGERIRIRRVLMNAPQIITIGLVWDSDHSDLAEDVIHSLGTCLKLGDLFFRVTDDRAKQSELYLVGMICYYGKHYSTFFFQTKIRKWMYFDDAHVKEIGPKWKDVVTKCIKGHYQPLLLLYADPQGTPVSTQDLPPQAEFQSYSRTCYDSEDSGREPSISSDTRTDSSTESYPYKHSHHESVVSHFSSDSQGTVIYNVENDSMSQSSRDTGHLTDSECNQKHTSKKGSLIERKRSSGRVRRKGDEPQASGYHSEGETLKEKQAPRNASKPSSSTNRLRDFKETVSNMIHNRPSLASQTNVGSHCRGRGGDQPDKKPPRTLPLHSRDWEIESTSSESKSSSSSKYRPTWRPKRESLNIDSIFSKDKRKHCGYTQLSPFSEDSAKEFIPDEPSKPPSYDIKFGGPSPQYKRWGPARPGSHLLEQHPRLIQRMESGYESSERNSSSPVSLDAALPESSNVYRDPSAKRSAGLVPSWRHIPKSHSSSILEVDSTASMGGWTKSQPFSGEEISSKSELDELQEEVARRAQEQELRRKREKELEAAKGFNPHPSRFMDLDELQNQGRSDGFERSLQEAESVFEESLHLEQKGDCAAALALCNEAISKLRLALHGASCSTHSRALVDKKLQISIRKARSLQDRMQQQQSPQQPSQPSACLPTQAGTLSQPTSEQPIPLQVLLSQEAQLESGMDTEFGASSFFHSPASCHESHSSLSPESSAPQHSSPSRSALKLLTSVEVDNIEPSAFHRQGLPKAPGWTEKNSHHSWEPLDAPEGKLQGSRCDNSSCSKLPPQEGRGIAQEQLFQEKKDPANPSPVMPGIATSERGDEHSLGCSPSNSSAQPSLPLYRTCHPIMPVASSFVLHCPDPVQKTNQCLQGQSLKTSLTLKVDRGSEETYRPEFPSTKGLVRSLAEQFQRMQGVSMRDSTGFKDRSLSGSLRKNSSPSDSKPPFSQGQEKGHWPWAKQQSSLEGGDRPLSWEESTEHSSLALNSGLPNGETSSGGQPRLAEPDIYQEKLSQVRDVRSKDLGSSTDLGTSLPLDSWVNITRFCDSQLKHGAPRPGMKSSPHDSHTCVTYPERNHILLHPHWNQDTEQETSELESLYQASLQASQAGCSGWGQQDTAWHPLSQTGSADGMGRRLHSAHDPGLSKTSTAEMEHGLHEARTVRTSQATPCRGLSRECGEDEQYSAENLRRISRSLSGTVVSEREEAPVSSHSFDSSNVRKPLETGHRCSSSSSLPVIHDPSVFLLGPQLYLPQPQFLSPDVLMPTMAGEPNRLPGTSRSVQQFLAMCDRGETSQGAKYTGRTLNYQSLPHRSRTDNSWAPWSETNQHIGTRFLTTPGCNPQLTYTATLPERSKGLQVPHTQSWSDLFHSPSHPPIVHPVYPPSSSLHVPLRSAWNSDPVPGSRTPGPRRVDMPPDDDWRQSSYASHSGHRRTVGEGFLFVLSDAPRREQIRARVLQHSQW
In short: as §1

USP7 = USP7 (UniProt Q93009)
In short: as §1

USP8 = target: T5, USP8 (UniProt P40818)
T5 sequence (whole entry): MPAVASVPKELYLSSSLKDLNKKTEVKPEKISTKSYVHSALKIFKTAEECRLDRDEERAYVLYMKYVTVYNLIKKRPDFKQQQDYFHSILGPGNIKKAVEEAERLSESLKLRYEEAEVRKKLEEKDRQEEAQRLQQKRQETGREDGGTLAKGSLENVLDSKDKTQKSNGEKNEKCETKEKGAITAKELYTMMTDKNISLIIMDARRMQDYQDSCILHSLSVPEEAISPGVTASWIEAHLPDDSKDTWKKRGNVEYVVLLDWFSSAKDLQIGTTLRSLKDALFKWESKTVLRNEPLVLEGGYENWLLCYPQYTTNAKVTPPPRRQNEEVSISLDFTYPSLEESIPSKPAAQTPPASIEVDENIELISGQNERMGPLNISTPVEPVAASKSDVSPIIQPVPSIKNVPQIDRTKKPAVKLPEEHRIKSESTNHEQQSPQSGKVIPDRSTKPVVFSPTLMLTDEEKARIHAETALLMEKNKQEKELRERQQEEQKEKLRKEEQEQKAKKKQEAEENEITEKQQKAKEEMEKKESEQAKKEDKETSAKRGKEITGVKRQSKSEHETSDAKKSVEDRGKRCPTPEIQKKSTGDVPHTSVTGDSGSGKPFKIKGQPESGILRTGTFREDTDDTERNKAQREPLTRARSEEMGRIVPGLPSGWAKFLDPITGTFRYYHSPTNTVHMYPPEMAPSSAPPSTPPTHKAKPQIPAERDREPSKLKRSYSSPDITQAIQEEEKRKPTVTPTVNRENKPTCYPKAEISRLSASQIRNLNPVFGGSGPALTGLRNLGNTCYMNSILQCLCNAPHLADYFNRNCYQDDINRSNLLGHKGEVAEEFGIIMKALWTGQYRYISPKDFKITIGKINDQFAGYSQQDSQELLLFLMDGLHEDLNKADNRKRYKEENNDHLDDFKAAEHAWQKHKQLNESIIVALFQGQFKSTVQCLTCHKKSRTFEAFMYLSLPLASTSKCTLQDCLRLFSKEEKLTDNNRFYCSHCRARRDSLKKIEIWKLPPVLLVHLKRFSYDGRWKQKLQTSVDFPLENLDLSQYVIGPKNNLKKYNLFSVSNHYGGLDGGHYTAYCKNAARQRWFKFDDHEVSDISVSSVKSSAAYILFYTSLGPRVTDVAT
In short: as §1

USP9X = USP9X (UniProt Q93008)
USP9X, sequence (Q93008 whole entry): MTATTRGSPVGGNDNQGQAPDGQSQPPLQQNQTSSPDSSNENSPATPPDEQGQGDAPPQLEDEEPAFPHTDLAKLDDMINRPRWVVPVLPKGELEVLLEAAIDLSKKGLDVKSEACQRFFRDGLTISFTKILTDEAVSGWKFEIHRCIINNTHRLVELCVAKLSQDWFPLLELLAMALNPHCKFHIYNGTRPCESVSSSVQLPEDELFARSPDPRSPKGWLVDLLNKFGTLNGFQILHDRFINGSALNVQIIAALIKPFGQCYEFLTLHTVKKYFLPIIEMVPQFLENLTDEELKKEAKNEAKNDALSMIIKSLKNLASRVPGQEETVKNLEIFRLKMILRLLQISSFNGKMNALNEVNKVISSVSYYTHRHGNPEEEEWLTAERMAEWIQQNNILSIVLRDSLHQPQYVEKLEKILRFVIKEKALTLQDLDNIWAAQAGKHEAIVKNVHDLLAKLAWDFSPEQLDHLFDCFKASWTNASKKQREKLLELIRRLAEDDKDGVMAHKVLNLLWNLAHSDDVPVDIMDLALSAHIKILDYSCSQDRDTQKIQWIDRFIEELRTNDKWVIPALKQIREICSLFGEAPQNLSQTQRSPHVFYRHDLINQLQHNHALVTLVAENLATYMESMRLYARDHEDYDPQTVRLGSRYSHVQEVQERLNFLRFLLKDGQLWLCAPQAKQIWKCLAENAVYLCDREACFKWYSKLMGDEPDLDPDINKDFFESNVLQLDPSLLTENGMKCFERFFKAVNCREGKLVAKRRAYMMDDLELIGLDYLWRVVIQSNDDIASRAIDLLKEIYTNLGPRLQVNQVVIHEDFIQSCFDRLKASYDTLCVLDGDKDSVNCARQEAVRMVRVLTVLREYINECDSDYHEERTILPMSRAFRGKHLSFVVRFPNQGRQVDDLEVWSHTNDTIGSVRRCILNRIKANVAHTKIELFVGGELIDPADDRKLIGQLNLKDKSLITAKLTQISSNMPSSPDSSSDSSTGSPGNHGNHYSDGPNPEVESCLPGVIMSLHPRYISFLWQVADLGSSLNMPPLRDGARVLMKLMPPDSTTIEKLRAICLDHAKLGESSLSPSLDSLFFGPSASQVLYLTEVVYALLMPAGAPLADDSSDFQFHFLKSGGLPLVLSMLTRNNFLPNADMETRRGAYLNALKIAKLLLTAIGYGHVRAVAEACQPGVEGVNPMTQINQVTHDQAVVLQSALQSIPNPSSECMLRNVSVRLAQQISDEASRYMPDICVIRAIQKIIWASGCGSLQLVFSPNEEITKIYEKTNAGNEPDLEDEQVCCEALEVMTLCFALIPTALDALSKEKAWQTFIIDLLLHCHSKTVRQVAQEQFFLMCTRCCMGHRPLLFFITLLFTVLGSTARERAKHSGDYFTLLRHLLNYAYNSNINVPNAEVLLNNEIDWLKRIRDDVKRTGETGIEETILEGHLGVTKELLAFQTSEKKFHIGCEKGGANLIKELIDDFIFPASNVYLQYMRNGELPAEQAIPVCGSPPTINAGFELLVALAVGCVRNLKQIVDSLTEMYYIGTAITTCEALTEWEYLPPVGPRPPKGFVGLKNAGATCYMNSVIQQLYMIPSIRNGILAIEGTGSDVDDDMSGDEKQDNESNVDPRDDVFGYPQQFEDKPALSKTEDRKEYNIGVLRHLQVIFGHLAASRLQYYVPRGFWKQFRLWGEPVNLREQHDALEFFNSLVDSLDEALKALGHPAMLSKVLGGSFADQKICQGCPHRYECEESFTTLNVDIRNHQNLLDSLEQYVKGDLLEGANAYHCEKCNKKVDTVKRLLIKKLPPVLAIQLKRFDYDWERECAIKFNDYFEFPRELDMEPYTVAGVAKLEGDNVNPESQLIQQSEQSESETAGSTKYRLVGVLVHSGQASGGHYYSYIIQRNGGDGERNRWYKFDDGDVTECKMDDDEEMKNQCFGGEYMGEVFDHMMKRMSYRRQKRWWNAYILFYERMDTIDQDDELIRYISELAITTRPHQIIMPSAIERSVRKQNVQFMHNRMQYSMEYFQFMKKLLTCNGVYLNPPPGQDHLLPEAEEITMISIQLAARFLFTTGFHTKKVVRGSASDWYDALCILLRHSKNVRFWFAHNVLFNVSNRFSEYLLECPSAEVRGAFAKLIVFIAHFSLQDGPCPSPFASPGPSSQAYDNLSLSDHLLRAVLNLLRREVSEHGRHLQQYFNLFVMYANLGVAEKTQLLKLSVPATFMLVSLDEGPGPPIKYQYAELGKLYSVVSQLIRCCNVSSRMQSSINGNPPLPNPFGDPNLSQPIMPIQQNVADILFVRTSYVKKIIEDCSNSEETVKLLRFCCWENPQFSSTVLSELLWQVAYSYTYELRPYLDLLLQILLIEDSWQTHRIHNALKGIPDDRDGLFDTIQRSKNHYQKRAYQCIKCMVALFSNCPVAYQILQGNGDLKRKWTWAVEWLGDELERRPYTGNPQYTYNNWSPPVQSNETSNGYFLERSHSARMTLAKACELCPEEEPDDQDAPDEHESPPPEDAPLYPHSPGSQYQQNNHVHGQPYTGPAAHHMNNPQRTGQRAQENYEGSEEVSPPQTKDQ
In short: as §1

UniProt O00487 = target: UniProt O00487
UniProt O00487, sequence (O00487 whole entry): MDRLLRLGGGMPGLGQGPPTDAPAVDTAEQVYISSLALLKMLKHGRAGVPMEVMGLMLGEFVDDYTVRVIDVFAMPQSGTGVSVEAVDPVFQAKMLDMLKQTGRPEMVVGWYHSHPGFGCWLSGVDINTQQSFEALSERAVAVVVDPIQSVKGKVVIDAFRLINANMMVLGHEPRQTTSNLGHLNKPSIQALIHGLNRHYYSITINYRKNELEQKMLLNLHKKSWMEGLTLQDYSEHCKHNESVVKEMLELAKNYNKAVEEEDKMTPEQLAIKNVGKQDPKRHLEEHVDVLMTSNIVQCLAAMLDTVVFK
In short: as §1

Measured: log2 ratio of Biotin-Ahx-Ub-VS probe labelling

COc1cccc(CN(C)C(=O)CCl)c1
inactive: USP42 -0.309 | USP46 -0.0667 | USP47 -0.35 | USP48 -0.935 | USP5 0.462 | USP54 0.00406 | USP8 0.148 | USP9X 0.0455 | UniProt O00487 0.0127
active: USP7 -1.43
